For seven sequences, binding signal results are on record in publication PMC7862700, “An all-to-all approach to the identification of sequence-specific readers for epigenetic DNA modifications on cytosine”.

Assay in all cases: DAPPL (digital affinity profiling via proximity ligation, sequencing); 10 mM Tris-HCl pH 7.5, 50 mM NaCl, 1 mM DTT, 4% glycerol, room temperature, 30 min; GST-TFs on glutathione beads, 16-mer random dsDNA library, 0.1% formaldehyde crosslink after washing; high values mean tight binding
Common to all, as to conditions: protein: recombinant; tags: N-terminal GST; dsDNA, one strand shown

The target of one test is T1, FLI1 (Homo sapiens, UniProt Q01543 1-452).
T1 sequence: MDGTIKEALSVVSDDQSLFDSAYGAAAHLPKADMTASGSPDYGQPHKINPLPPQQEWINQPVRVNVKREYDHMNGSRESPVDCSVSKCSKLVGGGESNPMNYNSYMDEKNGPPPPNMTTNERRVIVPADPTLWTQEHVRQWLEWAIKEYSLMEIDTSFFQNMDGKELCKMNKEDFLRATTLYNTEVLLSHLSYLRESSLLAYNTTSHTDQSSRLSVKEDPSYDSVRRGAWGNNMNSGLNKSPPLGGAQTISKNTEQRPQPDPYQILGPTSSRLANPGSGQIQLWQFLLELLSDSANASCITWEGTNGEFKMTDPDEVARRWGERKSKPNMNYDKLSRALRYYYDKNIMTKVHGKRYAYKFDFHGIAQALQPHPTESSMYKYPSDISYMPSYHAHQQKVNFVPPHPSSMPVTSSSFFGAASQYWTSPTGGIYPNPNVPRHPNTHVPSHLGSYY
Put shortly: (§1)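 A tag-only sample was pooled with DNA-barcoded human transcription factors that had been expressed in yeast as GST fusions and captured on glutathione beads. The pools were incubated for 30 min at room temperature with 200 nmole of a random double-stranded 16-mer DNA library in Tris/NaCl/DTT/glycerol buffer, then washed, crosslinked with 0.1% formaldehyde, proximity-ligated (BsaI/T4 ligase, 1 h, 37 °C), PCR-amplified and sequenced on an Illumina NextSeq500. Binding signal is each hexamer's read frequency for a factor divided by its frequency for the tag-only sample.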

Another test deals with T2, ELK1 (Homo sapiens, UniProt P19419 1-428).
T2 sequence: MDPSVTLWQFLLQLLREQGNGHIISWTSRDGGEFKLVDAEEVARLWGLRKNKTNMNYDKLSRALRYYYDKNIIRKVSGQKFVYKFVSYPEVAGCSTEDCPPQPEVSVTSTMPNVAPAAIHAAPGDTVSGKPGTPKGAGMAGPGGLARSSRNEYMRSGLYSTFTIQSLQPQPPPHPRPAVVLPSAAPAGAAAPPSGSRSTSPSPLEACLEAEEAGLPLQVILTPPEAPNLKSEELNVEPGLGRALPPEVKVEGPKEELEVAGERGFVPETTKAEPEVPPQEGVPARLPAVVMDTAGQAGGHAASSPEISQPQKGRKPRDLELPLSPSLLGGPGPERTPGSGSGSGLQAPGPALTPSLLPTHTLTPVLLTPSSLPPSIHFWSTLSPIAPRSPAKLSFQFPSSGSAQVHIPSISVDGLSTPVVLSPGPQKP
Put shortly:
as §1

Another test deals with T3, GABPA (Homo sapiens, UniProt Q06546 1-454).
T3 sequence: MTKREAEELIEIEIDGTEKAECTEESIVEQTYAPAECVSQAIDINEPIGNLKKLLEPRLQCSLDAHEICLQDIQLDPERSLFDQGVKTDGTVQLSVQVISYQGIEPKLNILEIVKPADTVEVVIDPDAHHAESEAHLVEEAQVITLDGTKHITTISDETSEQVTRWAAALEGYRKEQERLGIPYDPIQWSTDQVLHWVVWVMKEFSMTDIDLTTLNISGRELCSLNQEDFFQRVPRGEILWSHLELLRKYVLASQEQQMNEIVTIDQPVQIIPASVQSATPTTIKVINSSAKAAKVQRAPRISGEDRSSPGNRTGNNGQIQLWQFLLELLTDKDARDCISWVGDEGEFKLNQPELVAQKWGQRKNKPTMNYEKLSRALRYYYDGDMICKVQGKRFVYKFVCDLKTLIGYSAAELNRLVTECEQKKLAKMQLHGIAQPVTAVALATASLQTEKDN
Put shortly:
as §1

The next test deals with T4, ERG (Homo sapiens, UniProt P11308 1-479).
T4 sequence: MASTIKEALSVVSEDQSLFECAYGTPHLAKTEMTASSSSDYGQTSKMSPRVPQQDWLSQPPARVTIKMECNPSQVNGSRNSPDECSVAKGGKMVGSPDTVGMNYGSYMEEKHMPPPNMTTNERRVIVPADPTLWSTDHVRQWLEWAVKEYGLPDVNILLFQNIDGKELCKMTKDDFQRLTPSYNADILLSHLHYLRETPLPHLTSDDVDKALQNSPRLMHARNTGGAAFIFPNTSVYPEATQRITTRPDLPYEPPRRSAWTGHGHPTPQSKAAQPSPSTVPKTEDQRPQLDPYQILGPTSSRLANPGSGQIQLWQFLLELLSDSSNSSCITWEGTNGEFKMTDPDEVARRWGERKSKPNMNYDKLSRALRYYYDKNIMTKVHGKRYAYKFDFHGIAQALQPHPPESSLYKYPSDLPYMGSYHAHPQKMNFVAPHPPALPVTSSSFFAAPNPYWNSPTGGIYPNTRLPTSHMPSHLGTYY
Put shortly: as §1

The target in another test is ELF1 (Homo sapiens, UniProt P32519 1-619). Put shortly: as §1
Sequence of ELF1 (P32519 whole entry): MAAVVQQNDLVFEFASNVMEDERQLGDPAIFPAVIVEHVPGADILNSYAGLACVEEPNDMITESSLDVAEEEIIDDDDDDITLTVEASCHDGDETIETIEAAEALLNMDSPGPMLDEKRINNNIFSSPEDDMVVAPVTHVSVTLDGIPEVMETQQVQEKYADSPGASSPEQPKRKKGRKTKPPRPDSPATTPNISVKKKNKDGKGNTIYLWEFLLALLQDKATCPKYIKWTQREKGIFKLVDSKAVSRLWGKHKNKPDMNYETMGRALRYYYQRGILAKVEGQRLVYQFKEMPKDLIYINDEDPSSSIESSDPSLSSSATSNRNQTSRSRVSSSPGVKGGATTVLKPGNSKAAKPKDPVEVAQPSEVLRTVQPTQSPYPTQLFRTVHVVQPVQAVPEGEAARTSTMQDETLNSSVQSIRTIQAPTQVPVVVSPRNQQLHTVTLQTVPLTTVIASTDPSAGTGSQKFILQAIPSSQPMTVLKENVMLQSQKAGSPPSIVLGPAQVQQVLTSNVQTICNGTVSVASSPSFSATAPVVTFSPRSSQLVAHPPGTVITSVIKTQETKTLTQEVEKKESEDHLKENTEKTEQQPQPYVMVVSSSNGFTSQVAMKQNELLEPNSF
In the next test the target is T5, EHF (Homo sapiens, UniProt Q9NZC4 1-300).
T5 sequence: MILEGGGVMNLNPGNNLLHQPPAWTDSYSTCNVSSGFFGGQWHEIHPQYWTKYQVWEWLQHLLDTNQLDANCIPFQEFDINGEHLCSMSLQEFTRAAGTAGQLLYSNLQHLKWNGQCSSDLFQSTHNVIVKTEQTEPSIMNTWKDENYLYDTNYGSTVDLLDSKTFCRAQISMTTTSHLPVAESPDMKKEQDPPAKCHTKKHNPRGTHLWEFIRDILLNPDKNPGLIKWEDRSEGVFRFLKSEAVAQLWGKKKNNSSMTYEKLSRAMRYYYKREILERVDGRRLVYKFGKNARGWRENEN
Put shortly:
as §1

A further test concerns the target SPI1 (Homo sapiens, UniProt P17947 1-270). Put shortly:
as §1

The target of the next test is SPIB (Homo sapiens, UniProt Q01892 1-262). Put shortly:
as §1

A further test has as its target T6, ELK3 (Homo sapiens, UniProt P41970 1-407).
T6 sequence: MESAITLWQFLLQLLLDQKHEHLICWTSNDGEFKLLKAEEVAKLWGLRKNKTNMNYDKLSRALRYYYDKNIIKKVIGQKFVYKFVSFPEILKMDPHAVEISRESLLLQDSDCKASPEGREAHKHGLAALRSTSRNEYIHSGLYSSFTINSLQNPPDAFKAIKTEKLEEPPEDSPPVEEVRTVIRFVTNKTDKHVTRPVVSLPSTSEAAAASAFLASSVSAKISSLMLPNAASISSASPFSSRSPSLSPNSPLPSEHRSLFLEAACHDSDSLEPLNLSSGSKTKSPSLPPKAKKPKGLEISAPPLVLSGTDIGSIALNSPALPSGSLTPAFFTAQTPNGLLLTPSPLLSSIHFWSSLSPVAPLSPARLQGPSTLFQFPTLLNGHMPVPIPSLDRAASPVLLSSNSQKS
Put shortly:
as §1

Sequence of SPIB (Q01892 whole entry): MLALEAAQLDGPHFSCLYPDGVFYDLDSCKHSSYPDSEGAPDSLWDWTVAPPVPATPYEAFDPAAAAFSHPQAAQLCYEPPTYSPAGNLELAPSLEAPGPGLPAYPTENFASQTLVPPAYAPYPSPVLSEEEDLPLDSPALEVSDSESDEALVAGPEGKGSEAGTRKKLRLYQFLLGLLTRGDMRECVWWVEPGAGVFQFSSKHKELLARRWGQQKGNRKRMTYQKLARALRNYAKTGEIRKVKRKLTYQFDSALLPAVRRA

For the sequence ATTTGC, the binding signal is 1.3 fold enrichment (6-mer frequency, TF over GST control) in the test with FLI1; 1.36 fold enrichment (6-mer frequency, TF over GST control) with ELK1; 1.34 fold enrichment (6-mer frequency, TF over GST control) with GABPA; 1.32 fold enrichment (6-mer frequency, TF over GST control) with ERG; 1.34 fold enrichment (6-mer frequency, TF over GST control) with ELF1; 1.17 fold enrichment (6-mer frequency, TF over GST control) with EHF. Moreover, the binding signal with SPI1 was 1.41 fold enrichment (6-mer frequency, TF over GST control); in the test with SPIB, 1.32 fold enrichment (6-mer frequency, TF over GST control); in the test with ELK3, 1.2 fold enrichment (6-mer frequency, TF over GST control).

With GTTGCT, the binding signal with FLI1 is 1.34 fold enrichment (6-mer frequency, TF over GST control); with ELK1, 1.26 fold enrichment (6-mer frequency, TF over GST control); in the test with GABPA, 1.25 fold enrichment (6-mer frequency, TF over GST control); with ERG, 1.3 fold enrichment (6-mer frequency, TF over GST control); with ELF1, 1.31 fold enrichment (6-mer frequency, TF over GST control); in the test with EHF, 1.35 fold enrichment (6-mer frequency, TF over GST control). Further, the binding signal in the test with SPI1 was 1.34 fold enrichment (6-mer frequency, TF over GST control); in the test with SPIB, 1.28 fold enrichment (6-mer frequency, TF over GST control); in the test with ELK3 it was 1.25 fold enrichment (6-mer frequency, TF over GST control).

For the sequence CTCCTA, the binding signal was 1.47 fold enrichment (6-mer frequency, TF over GST control) in the test with FLI1; 1.19 fold enrichment (6-mer frequency, TF over GST control) in the test with ELK1; 1.38 fold enrichment (6-mer frequency, TF over GST control) in the test with GABPA; 1.22 fold enrichment (6-mer frequency, TF over GST control) with ERG; 1.24 fold enrichment (6-mer frequency, TF over GST control) in the test with ELF1; 1.25 fold enrichment (6-mer frequency, TF over GST control) with EHF. The binding signal with SPI1 was 1.46 fold enrichment (6-mer frequency, TF over GST control); in the test with SPIB it was 1.4 fold enrichment (6-mer frequency, TF over GST control); with ELK3, 1.24 fold enrichment (6-mer frequency, TF over GST control).

As for TCTCCT, the binding signal was 1.45 fold enrichment (6-mer frequency, TF over GST control) with FLI1; 1.41 fold enrichment (6-mer frequency, TF over GST control) with ELK1; 1.53 fold enrichment (6-mer frequency, TF over GST control) with GABPA; 1.37 fold enrichment (6-mer frequency, TF over GST control) in the test with ERG; 1.38 fold enrichment (6-mer frequency, TF over GST control) in the test with ELF1; 1.43 fold enrichment (6-mer frequency, TF over GST control) with EHF. Besides, the binding signal is 1.6 fold enrichment (6-mer frequency, TF over GST control) in the test with SPI1; 1.4 fold enrichment (6-mer frequency, TF over GST control) with SPIB; 1.46 fold enrichment (6-mer frequency, TF over GST control) with ELK3.

Take ATTATT: the binding signal with FLI1 was 1.14 fold enrichment (6-mer frequency, TF over GST control); with ELK1, 1.17 fold enrichment (6-mer frequency, TF over GST control); in the test with GABPA, 1.1 fold enrichment (6-mer frequency, TF over GST control); with ERG it was 1.17 fold enrichment (6-mer frequency, TF over GST control); with ELF1 it was 1.13 fold enrichment (6-mer frequency, TF over GST control); in the test with EHF it was 1.16 fold enrichment (6-mer frequency, TF over GST control). Besides, the binding signal was 1.02 fold enrichment (6-mer frequency, TF over GST control) with SPI1; 1.12 fold enrichment (6-mer frequency, TF over GST control) with SPIB; 1.14 fold enrichment (6-mer frequency, TF over GST control) with ELK3.

Take TGCTAA: the binding signal is 1.24 fold enrichment (6-mer frequency, TF over GST control) in the test with FLI1; 1.37 fold enrichment (6-mer frequency, TF over GST control) in the test with ELK1; 1.18 fold enrichment (6-mer frequency, TF over GST control) in the test with GABPA; 1.23 fold enrichment (6-mer frequency, TF over GST control) in the test with ERG; 1.22 fold enrichment (6-mer frequency, TF over GST control) in the test with ELF1; 1.27 fold enrichment (6-mer frequency, TF over GST control) with EHF. Besides, the binding signal in the test with SPI1 was 1.34 fold enrichment (6-mer frequency, TF over GST control); with SPIB it was 1.28 fold enrichment (6-mer frequency, TF over GST control); with ELK3 it was 1.29 fold enrichment (6-mer frequency, TF over GST control).

In the case of GCTTCG, the binding signal in the test with FLI1 is 1.3 fold enrichment (6-mer frequency, TF over GST control); with ELK1, 1.46 fold enrichment (6-mer frequency, TF over GST control); with GABPA it was 1.35 fold enrichment (6-mer frequency, TF over GST control); with ERG, 1.36 fold enrichment (6-mer frequency, TF over GST control); with ELF1 it was 1.32 fold enrichment (6-mer frequency, TF over GST control); with EHF it was 1.26 fold enrichment (6-mer frequency, TF over GST control). The binding signal was 1.26 fold enrichment (6-mer frequency, TF over GST control) with SPI1; 1.3 fold enrichment (6-mer frequency, TF over GST control) with SPIB; 1.4 fold enrichment (6-mer frequency, TF over GST control) with ELK3.
